Screening data: PubChem, several laboratories
TRPM1 prom inh = MITF TRPM1 promoter inhibition in SK-MEL-5 cells | SK-MEL-5 TRPM1 promoter luciferase, 24 h | 330,000 compounds, 0.83% hits | AID 488899 | inhibition, % at 12.5 µM;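 active = mean inhibition across replicates of 60% or more, whatever share of single replicates reaches that level; inconclusive = some that reach 60%, reason not given; inactive = mean inhibition across replicates below 60%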
LGR2 antag = Drosophila LGR2 receptor signaling inhibition | HEK293 LGR2, CRE-luciferase, bursicon-stimulated, 4 h | inhibition, % at 9.99 µM | 380,000 compounds, 0.35% hits | AID 720647;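 active = drop in luminescence signal, shown as inhibition above about 50% in the replicate tests, limit read from the data, passing the limit was not always enough; inconclusive = probably only some replicates passing the limit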;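 note: agonist challenge used bursicon conditioned medium at about half maximal strength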
TROY NFkB inh = inhibitors of TROY-dependent NF-kB signaling. Q293 LMP1-TROYcd NF-kB luciferase reporter, 4 h. inhibition, % at 10 µM. 360,000 compounds, 0.98% hits;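 active = compounds whose plate-normalised and pattern-corrected inhibition of the luciferase reporter signal at the single screening dose is 50% or more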
LMP1 NFkB inh = Epstein-Barr LMP1 NF-kappaB reporter inhibition; LMP1-induced NF-kappaB luciferase reporter cells, luminescence; inhibition, % at 12.5 µM; 350,000 compounds, 0.69% hits; in the data active = inhibition above about 41%; inconclusive = no clear call, values can overlap the other calls
MITF TRPM1 HTS = activators of MITF-driven TRPM1 promoter activity in SK-MEL-5 cells; SK-MEL-5 TRPM1-promoter luciferase, 24 h; % of positive control, neutral wells = 0; activation, % at 12.5 µM; 300,000 compounds, 0.75% hits;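 active = mean activation of at least 80% with every replicate also reaching 80%; inconclusive = mean reaches 80% but some replicate falls short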
TWEAK Fn14 block = inhibitors of TWEAK-Fn14 interaction signaling. TWEAK-stimulated Fn14 reporter cells, luciferase luminescence, 8 h. inhibition, % at 10 µM. 360,000 compounds, 2% hits. AID 1159606; in the data active = inhibition above about 50%
A number is an active result. Only some compounds are listed: those with a hit (about 3% of all), similar ones and a draw of the others.

How did Cc1c(OCc2ccc([N+](=O)[O-])cc2)ccc2c3c(c(=O)oc12)CCC3 do in these assays?
TRPM1 prom inh: inactive; LGR2 antag: inactive; TROY NFkB inh: inactive; LMP1 NFkB inh: inactive; MITF TRPM1 HTS: 112; TWEAK Fn14 block: inactive

How did Cc1c(NC(=O)c2ccc(-c3ccccc3)cc2)cccc1C(=O)O do in these assays?
TRPM1 prom inh: inactive; LGR2 antag: 56; TROY NFkB inh: inactive; LMP1 NFkB inh: inactive; MITF TRPM1 HTS: inactive; TWEAK Fn14 block: inactive

How did c1ccc(COc2ccc3nocc3c2)cc1 do in these assays?
TRPM1 prom inh: inactive; LGR2 antag: inactive; TROY NFkB inh: inactive; LMP1 NFkB inh: inactive; MITF TRPM1 HTS: 117; TWEAK Fn14 block: inactive

How did Nc1nonc1-n1nnc(C(=O)N/N=C/c2cccc(O)c2)c1CN1CCCC1 do in these assays?
TRPM1 prom inh: inactive; LGR2 antag: inactive; TROY NFkB inh: inactive; LMP1 NFkB inh: inactive; MITF TRPM1 HTS: inactive; TWEAK Fn14 block: inactive

What do the screens show for `C[C@@H]1CN([C@@H](C)CO)C(=O)c2cc(NS(=O)(=O)c3cn(C)cn3)ccc2O[C@@H]1CN(C)Cc1ccc(Cl)c(Cl)c1`?
LGR2 antag: inactive

How did Oc1ccc(/C=C/c2cc(O)cc(O)c2)cc1 do in these assays?
TRPM1 prom inh: inactive; LGR2 antag: inactive; TROY NFkB inh: inactive; LMP1 NFkB inh: inactive; MITF TRPM1 HTS: 104; TWEAK Fn14 block: inactive

What do the screens show for `COc1ccc2nc(C)cc(SCC(=O)NNC(=O)COc3ccccc3)c2c1`?
TRPM1 prom inh: inactive; TROY NFkB inh: inactive; LMP1 NFkB inh: inactive; TWEAK Fn14 block: inactive

What do the screens show for `COc1ccc(CN(C)C[C@@H]2Oc3ccc(NC(=O)NC(C)C)cc3CC(=O)N([C@@H](C)CO)C[C@H]2C)cc1`?
LGR2 antag: inactive

How did O=C(Nc1ccc(-c2nc3cccnc3s2)cc1)c1cccnc1Cl do in these assays?
TRPM1 prom inh: inactive; LGR2 antag: inactive; TROY NFkB inh: inactive; LMP1 NFkB inh: inactive; MITF TRPM1 HTS: inactive; TWEAK Fn14 block: inactive

Results for CC(C)(C)c1cc(C(=O)Nc2ccc(F)cc2)n(Cc2ccc(F)cc2)n1 ?
TRPM1 prom inh: inactive; TROY NFkB inh: 62.9; LMP1 NFkB inh: inactive; TWEAK Fn14 block: inactive

How did Nc1cccc2c1C(=O)N(CCOc1ccccc1F)C2=O do in these assays?
TRPM1 prom inh: inactive; LGR2 antag: inconclusive; TROY NFkB inh: inactive; LMP1 NFkB inh: inactive; MITF TRPM1 HTS: inactive; TWEAK Fn14 block: 59

Results for Clc1ccc(-c2cn3nc4c(nc3n2)CCCC4)cc1 ?
TRPM1 prom inh: inactive; TROY NFkB inh: inactive; LMP1 NFkB inh: 50; MITF TRPM1 HTS: inactive; TWEAK Fn14 block: inactive

Results for Cc1c(C(=O)NC2=NCCS2)oc2ccccc12 ?
TRPM1 prom inh: inactive; TROY NFkB inh: inactive; LMP1 NFkB inh: inactive; MITF TRPM1 HTS: inactive; TWEAK Fn14 block: 57

How did O=C(O)c1ccc(Nc2nc3c(s2)CCCC3)cc1 do in these assays?
TRPM1 prom inh: 64; LGR2 antag: inconclusive; TROY NFkB inh: inactive; LMP1 NFkB inh: inactive; MITF TRPM1 HTS: inactive; TWEAK Fn14 block: 91

What do the screens show for `CC(C)(C)n1nnnc1C(c1cccc(C#N)c1)N1CCCc2ccccc21` (stereo not given)?
TRPM1 prom inh: inactive; LGR2 antag: inactive; TROY NFkB inh: inactive; LMP1 NFkB inh: inactive; MITF TRPM1 HTS: inactive; TWEAK Fn14 block: 50

Results for COc1ccccc1S(=O)(=O)N[C@H]1CC[C@H](CC(=O)NCc2cc(F)cc(F)c2)O[C@@H]1CO ?
LGR2 antag: inactive

How did COc1ccccc1OCCn1cc(C(=O)O)c2ccccc21 do in these assays?
TRPM1 prom inh: inactive; LGR2 antag: inactive; TROY NFkB inh: inactive; LMP1 NFkB inh: inactive; MITF TRPM1 HTS: inactive; TWEAK Fn14 block: 63

How did COCCN(CCOC)S(=O)(=O)c1ccc(C(=O)Nc2nnc(C3CC3)o2)cc1 do in these assays?
TRPM1 prom inh: inactive; TROY NFkB inh: inactive; LMP1 NFkB inh: inactive; MITF TRPM1 HTS: inactive; TWEAK Fn14 block: 67

How did CC(=O)N1[C@@H]2Cn3c(ccc(C4=CCCCC4)c3=O)[C@H]1[C@@H](C(=O)NC1CCCC1)[C@@H]2CO do in these assays?
LGR2 antag: inactive

Results for CCc1ccccc1OCC(=O)Nc1nc(-c2cccnc2)cs1 ?
TRPM1 prom inh: inactive; LGR2 antag: inactive; TROY NFkB inh: 61; LMP1 NFkB inh: inactive; MITF TRPM1 HTS: inactive; TWEAK Fn14 block: inactive
